# Test results taken from the supplement of paper PMC11732987, “Enantioselective OTUD7B fragment discovery through chemoproteomics screening and high-throughput optimisation” (Communications Chemistry, 2025).
# Values without a mark were called inactive.
# Compound: COc1cccc(CN(C)C(=O)CCl)c1
# Assay: log2 ratio of Biotin-Ahx-Ub-VS probe labelling (compound/DMSO); higher = less target engagement, active = hit call of the paper (q ≤ 0.05, log2 ratio ≤ -1)
# Conditions: compound concentration: 50uM; treatment time: 3 h
# Protocol: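 Round 2 competitive ABPP in HEK293T lysate. Compounds were tested at 50 and 200 µM for 3 h, followed by Biotin-Ahx-Ub-VS enrichment and diaPASEF LC-MS/MS. Values are the average log2 ratio (compound/DMSO) from an unpaired t-test (n=3 treated, n=26 DMSO).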
# UniProt P40818, sequence (P40818 whole entry): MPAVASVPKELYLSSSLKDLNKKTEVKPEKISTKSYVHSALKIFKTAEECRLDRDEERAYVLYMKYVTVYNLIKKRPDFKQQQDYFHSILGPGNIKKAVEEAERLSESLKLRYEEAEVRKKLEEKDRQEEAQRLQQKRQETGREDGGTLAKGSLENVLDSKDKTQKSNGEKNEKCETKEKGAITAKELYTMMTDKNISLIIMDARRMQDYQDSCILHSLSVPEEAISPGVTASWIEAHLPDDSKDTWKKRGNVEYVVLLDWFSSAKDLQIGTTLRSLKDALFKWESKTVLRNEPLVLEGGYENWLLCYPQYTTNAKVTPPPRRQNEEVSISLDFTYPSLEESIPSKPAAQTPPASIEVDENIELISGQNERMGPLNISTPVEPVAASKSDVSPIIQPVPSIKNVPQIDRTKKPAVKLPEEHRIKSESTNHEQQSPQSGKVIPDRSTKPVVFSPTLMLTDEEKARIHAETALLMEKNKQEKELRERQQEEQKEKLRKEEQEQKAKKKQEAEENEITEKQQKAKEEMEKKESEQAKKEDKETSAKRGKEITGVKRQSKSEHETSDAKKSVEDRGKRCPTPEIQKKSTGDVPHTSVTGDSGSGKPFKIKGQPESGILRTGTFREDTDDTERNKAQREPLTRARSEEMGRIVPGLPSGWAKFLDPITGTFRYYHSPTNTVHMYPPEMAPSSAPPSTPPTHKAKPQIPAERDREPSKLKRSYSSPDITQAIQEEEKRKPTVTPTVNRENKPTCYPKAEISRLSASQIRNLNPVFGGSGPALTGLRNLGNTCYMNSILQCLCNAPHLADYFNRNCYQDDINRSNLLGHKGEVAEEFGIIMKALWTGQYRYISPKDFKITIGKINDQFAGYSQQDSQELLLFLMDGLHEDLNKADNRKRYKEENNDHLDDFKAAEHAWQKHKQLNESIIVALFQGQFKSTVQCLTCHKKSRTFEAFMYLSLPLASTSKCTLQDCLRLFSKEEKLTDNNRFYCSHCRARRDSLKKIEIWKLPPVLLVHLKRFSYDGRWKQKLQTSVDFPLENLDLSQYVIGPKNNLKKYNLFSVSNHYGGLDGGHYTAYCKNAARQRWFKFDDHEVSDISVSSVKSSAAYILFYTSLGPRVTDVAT
# UniProt Q96JH7, sequence (Q96JH7 whole entry): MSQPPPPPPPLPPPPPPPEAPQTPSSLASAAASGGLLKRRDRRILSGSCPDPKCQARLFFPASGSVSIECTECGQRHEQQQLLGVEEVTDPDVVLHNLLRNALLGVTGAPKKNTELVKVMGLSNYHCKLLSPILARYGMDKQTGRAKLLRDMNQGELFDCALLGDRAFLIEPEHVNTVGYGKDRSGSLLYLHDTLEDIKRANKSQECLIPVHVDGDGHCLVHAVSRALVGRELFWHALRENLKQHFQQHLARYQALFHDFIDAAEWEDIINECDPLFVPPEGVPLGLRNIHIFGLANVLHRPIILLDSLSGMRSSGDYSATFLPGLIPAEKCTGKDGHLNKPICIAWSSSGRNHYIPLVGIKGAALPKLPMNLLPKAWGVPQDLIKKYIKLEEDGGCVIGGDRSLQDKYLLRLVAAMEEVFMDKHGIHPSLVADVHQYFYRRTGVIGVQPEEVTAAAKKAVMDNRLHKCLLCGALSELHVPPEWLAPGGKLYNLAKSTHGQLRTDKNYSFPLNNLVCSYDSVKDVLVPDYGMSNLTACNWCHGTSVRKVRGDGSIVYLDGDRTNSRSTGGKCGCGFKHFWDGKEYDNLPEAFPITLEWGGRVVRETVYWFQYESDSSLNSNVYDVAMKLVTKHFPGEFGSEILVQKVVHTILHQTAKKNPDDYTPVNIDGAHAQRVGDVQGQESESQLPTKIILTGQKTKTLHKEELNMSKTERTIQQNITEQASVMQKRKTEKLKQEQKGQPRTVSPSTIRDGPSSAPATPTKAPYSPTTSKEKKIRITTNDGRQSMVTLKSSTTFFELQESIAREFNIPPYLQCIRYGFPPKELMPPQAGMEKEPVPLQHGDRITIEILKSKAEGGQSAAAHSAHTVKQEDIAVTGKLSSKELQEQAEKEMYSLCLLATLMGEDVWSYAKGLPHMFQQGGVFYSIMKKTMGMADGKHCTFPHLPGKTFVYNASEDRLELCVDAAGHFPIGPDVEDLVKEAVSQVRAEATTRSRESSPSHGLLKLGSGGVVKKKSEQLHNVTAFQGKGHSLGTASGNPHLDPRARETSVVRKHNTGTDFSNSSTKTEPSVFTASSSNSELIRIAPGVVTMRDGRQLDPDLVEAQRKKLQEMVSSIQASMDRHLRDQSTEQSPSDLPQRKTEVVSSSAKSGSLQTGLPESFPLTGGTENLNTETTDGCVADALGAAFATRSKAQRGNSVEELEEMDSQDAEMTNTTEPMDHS
# UniProt Q5VVQ6, sequence (Q5VVQ6 whole entry): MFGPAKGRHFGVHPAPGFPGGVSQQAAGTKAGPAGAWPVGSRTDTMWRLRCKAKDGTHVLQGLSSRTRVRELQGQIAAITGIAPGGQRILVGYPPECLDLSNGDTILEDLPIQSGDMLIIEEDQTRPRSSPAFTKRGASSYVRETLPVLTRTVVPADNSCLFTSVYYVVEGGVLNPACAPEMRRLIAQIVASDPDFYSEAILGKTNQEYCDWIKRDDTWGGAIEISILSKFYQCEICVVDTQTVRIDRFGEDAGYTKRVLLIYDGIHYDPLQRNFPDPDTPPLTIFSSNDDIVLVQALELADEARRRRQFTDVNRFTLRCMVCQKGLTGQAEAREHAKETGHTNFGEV
# UniProt Q70EL2, sequence (Q70EL2 whole entry): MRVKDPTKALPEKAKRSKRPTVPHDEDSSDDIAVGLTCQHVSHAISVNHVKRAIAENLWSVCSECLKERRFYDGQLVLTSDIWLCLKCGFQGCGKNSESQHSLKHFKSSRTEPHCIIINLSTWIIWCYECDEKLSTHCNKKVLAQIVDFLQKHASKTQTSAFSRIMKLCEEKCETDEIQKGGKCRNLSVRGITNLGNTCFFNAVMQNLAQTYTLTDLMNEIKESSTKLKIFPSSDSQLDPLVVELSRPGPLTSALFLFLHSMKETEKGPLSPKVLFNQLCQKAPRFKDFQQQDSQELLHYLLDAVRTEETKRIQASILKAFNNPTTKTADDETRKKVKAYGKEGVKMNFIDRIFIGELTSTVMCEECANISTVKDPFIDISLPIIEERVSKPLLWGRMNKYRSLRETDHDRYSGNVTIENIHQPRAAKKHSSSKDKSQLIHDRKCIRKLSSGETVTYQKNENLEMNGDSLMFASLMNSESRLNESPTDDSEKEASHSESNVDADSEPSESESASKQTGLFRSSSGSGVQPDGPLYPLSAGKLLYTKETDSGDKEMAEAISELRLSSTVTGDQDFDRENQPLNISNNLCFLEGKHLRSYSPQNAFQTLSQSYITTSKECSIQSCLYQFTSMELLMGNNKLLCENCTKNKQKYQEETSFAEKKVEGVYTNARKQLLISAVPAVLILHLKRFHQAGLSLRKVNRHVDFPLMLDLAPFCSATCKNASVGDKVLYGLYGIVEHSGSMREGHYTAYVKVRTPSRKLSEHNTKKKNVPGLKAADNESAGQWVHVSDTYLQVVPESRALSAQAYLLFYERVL
# UniProt Q96RU2, sequence (Q96RU2 whole entry): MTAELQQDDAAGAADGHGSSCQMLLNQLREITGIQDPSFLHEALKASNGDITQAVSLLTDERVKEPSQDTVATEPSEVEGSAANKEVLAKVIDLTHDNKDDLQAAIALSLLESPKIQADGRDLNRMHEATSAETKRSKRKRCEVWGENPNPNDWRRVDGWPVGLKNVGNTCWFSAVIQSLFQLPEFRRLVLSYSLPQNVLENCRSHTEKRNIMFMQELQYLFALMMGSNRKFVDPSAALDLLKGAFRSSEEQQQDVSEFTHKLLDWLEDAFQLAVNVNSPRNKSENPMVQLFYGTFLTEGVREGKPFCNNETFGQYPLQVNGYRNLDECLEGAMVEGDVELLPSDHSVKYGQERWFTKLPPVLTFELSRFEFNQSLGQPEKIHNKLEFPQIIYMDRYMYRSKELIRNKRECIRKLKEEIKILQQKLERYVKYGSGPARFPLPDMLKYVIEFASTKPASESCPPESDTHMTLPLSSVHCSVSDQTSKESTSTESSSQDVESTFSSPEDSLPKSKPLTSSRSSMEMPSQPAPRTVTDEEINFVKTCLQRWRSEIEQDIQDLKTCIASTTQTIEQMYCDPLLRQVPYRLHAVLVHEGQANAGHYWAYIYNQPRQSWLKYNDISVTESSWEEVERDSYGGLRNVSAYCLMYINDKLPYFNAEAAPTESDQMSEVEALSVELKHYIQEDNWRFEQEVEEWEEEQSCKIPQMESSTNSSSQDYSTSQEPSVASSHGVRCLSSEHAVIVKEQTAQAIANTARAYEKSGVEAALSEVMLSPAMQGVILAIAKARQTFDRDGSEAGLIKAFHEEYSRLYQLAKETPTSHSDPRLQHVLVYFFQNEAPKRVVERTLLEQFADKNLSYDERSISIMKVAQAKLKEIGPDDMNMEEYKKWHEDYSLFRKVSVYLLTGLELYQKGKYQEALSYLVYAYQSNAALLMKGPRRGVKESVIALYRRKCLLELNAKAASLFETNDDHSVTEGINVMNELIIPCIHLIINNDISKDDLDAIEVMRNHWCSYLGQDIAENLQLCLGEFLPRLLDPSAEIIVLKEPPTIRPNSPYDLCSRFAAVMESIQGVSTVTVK
# UniProt P54578, sequence (P54578 whole entry): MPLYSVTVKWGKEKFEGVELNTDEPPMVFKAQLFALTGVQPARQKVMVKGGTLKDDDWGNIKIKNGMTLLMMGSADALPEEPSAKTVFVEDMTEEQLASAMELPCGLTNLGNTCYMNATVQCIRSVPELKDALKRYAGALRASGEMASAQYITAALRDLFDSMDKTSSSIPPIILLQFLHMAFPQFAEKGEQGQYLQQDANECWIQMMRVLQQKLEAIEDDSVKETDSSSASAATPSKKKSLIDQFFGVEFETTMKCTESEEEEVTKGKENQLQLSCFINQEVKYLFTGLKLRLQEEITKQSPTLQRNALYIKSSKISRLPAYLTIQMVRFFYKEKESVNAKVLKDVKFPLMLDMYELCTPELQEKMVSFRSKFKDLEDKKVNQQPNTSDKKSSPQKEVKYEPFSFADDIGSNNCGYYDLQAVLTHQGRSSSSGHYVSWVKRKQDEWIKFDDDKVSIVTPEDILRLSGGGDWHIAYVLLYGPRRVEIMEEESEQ
row,Target,log2 ratio of Biotin-Ahx-Ub-VS probe labelling
1,VCPIP1 (UniProt Q96JH7),-0.139
2,UniProt Q70EL2,-0.17
3,BAP1 (UniProt Q92560),-1.22 (active)
4,USP39 (UniProt Q53GS9),-0.0648
5,USP4 (UniProt Q13107),-1.18 (active)
6,UniProt Q9UGI0,-0.354
7,USP54 (UniProt Q70EL1),-2.86 (active)
8,UniProt P51784,0.0601
9,USP22 (UniProt Q9UPT9),0.0954
10,YOD1 (UniProt Q5VVQ6),0.0405
11,USP8 (UniProt P40818),-0.108
12,ALG13 (UniProt Q9NP73),0.312
13,MINDY4 (UniProt Q4G0A6),0.225
14,USP36 (UniProt Q9P275),-0.0259
15,UCHL3 (UniProt P15374),-0.285
16,OTUD4 (UniProt Q01804),-0.113
17,USP14 (UniProt P54578),-0.0931
18,USP34 (UniProt Q70CQ2),-0.106
19,PSMD7 (UniProt P51665),0.132
20,USP28 (UniProt Q96RU2),-0.0726

# Same assay, conditions: compound concentration: 200uM; treatment time: 3 h
row,Target,log2 ratio of Biotin-Ahx-Ub-VS probe labelling
1,VCPIP1 (UniProt Q96JH7),-0.277
2,UniProt Q70EL2,-1.02 (active)
3,BAP1 (UniProt Q92560),-3.29 (active)
4,USP39 (UniProt Q53GS9),-0.162
5,USP4 (UniProt Q13107),-0.498
6,UniProt Q9UGI0,-0.0472
7,USP54 (UniProt Q70EL1),-2.26 (active)
8,UniProt P51784,-0.0791
9,USP22 (UniProt Q9UPT9),-0.231
10,YOD1 (UniProt Q5VVQ6),-0.24
11,USP8 (UniProt P40818),-0.0766
12,ALG13 (UniProt Q9NP73),0.0712
13,MINDY4 (UniProt Q4G0A6),0.167
14,USP36 (UniProt Q9P275),0.018
15,UCHL3 (UniProt P15374),-0.275
16,OTUD4 (UniProt Q01804),-0.21
17,USP14 (UniProt P54578),-0.202
18,USP34 (UniProt Q70CQ2),-0.024
19,PSMD7 (UniProt P51665),-0.458
20,USP28 (UniProt Q96RU2),-0.646
